# Source: the supplement of paper PMC3724861
# This is one part of a sample in which hits are shown more often than they occur. The true hit rate is not given. Values without a mark were called inactive.
# Tested on: T1, Caupolican (Caup) homeodomain DNA-binding domain
# T1 sequence: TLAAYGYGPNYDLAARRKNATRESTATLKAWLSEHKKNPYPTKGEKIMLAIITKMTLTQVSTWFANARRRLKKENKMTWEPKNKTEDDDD
# Assay: PBM E-score (8-mer, recovered from the published 9-mer minima) (E-score (dimensionless, -0.5 to 0.5)); Drosophila protein; higher = stronger relative binding preference, active = 0.31 or more
# Outline: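 Caup's homeodomain DNA-binding domain (residues 214-303) was made by in vitro transcription and translation and applied at 100 nM to custom-designed protein binding microarrays. Each value is an enrichment score that gives relative binding preference for a short DNA word, with higher meaning stronger. The 8-mer values were recovered from published 9-mer scores, each of which was the minimum of its two constituent 8-mer scores. A cutoff of 0.31 marks candidate sites.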
row,Sequence,PBM E-score
1,ACATGCTC,0.334 (active)
2,TCATGTAA,0.427 (active)
3,CAAGGACG,-0.0604
4,CTGTTACA,0.33 (active)
5,AGATGATG,0.0748
6,GCATGCGC,-0.104
7,ACATATTC,0.329 (active)
8,TAACAAGA,0.298
9,ATACATCG,0.273
10,CCTGTACC,0.11
11,CCAACACG,0.237
12,AATGTGTA,0.311 (active)
13,GGTGTTTA,0.124
14,ATTCGTGA,0.114
15,ATCATGGA,0.00242
16,GATCGCAC,0.0699
17,CCGATAAC,0.0305
18,GTTTGTAA,0.198
19,CTTGTTCA,0.33 (active)
20,TGTTAACA,0.371 (active)
21,ACAATGTC,0.316 (active)

row,Sequence,PBM E-score
1,AGACATAG,0.164
2,ACGACATG,≥ 0.416 (active)
3,CACATATA,0.251
4,AGACATCG,0.0873
5,AGGGTTGG,-0.0294
6,GACTTACC,-0.0473
7,AAATTGGG,-0.0398
8,GTTATTTA,0.201
9,AGGTCTCA,-0.08
10,AAAGGTAC,0.12
11,ATGTATAC,0.356 (active)
12,GAGATAGC,-0.0575
13,AGGTACTG,0.0558
14,ACTACAAA,0.256
15,GACTACAA,0.222
16,ACCAATCC,-0.0418
17,AGCACTAA,-0.00029
18,ACCCTGGG,-0.105
19,ACATAATC,0.202
20,CCATGTGA,0.0957
21,CTTCCAGC,-0.248

row,Sequence,PBM E-score
1,GGGGTACA,0.0877
2,CTCTGTAC,0.137
3,CATGTTGC,0.279
4,ATAGTCCG,0.00249
5,CCACCGGC,-0.281
6,CGGGCTTC,-0.289
7,CCATACAC,0.105
8,AAGCTGTG,0.00524
9,AACAACAT,0.409 (active)
10,TCAACGAA,0.0771
11,ACCTGCAA,-0.023
12,TCGGCAAA,-0.0466
13,AACAAACG,0.114
14,CCAGCCGG,-0.247
15,AAACACAT,0.229
16,GGGCTTAC,-0.119
17,GTCATGGA,-0.0262
18,CCATATTC,0.011
19,ATGTATCG,0.337 (active)
20,GCTTGGAC,-0.0623
21,AAGACTAT,0.0648
